# According to the supplement of paper PMC4466140:
# B1: unnamed (peptide)
# chain: VGFRLALKFPSRITG
# Assays:
# Assay in all cases: SPOT peptide array binding signal intensity (averaged, normalized) (arbitrary units (background-subtracted, floor 0; scale differs between SH3 domains)); higher = stronger binding of the SH3 domain to the peptide
# AgAbp1 = biological target: AgAbp1
# Procedure, shortened: (§1)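 E. coli BL21(DE3) was used to express GST-fused SH3 domains from four yeast species, which were then purified on glutathione Sepharose. These were incubated at 10 μg/ml in TBS-based blocking buffer overnight at 4°C on cellulose membranes carrying synthetic 15-mer peptides, in which cysteines were replaced by serines. Binding signal is the replicate average of normalized, background-subtracted spot intensity, in arbitrary units that differ between domains.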
# AgBbc1 = biological target: AgBbc1
# Procedure, shortened: as §1
# AgBem1-D1 = biological target: AgBem1-D1
# Procedure, shortened: as §1
# AgBzz1-D1 = biological target: AgBzz1-D1
# Procedure, shortened: as §1
# AgBzz1-D2 = biological target: AgBzz1-D2
# Procedure, shortened: as §1
# AgCyk3 = biological target: AgCyk3
# Procedure, shortened: as §1
# AgFus1 = biological target: AgFus1
# Procedure, shortened: as §1
# AgHof1 = biological target: AgHof1
# Procedure, shortened: as §1
# AgHse1 = biological target: AgHse1
# Procedure, shortened: as §1
# AgLsb1 = biological target: AgLsb1
# Procedure, shortened: as §1
# AgLsb4 = biological target: AgLsb4
# Procedure, shortened: as §1
# AgMyo5 = biological target: AgMyo5
# Procedure, shortened: as §1
# AgNbp2 = biological target: AgNbp2
# Procedure, shortened: as §1
# AgRvs167 = biological target: AgRvs167
# Procedure, shortened: as §1
# AgSho1 = biological target: AgSho1
# Procedure, shortened: as §1
# AgSla1-D1-D2 = biological target: AgSla1-D1-D2
# Procedure, shortened: as §1
# AgSla1-D3 = biological target: AgSla1-D3
# Procedure, shortened: as §1
# CaAbp1-D1 = biological target: CaAbp1-D1
# Procedure, shortened: as §1
# CaAbp1-D2 = biological target: CaAbp1-D2
# Procedure, shortened: as §1
# CaBbc1 = biological target: CaBbc1
# Procedure, shortened: as §1
# CaBem1-D1 = biological target: CaBem1-D1
# Procedure, shortened: as §1
# CaBzz1-D1 = biological target: CaBzz1-D1
# Procedure, shortened: as §1
# CaBzz1-D2 = biological target: CaBzz1-D2
# Procedure, shortened: as §1
# CaCyk3 = biological target: CaCyk3
# Procedure, shortened: as §1
# CaFus1 = biological target: CaFus1
# Procedure, shortened: as §1
# CaHof1 = biological target: CaHof1
# Procedure, shortened: as §1
# CaHse1 = biological target: CaHse1
# Procedure, shortened: as §1
# CaLsb1 = biological target: CaLsb1
# Procedure, shortened: as §1
# CaLsb4 = biological target: CaLsb4
# Procedure, shortened: as §1
# CaMyo5 = biological target: CaMyo5
# Procedure, shortened: as §1
# CaNbp2 = biological target: CaNbp2
# Procedure, shortened: as §1
# CaRvs167 = biological target: CaRvs167
# Procedure, shortened: as §1
# CaRvs167-3 = biological target: CaRvs167-3
# Procedure, shortened: as §1
# CaSho1 = biological target: CaSho1
# Procedure, shortened: as §1
# CaSla1-D1-D2 = biological target: CaSla1-D1-D2
# Procedure, shortened: as §1
# CaSla1-D3 = biological target: CaSla1-D3
# Procedure, shortened: as §1
# ScAbp1 = biological target: ScAbp1
# Procedure, shortened: as §1
# ScBbc1 = biological target: ScBbc1
# Procedure, shortened: as §1
# ScBem1-D1 = biological target: ScBem1-D1
# Procedure, shortened: as §1
# ScBzz1-D1 = biological target: ScBzz1-D1
# Procedure, shortened: as §1
# ScBzz1-D2 = biological target: ScBzz1-D2
# Procedure, shortened: as §1
# ScCyk3 = biological target: ScCyk3
# Procedure, shortened: as §1
# ScFus1 = biological target: ScFus1
# Procedure, shortened: as §1
# ScHof1 = biological target: ScHof1
# Procedure, shortened: as §1
# ScHse1 = biological target: ScHse1
# Procedure, shortened: as §1
# ScLsb1 = biological target: ScLsb1
# Procedure, shortened: as §1
# ScLsb2 = biological target: ScLsb2
# Procedure, shortened: as §1
# ScLsb3 = biological target: ScLsb3
# Procedure, shortened: as §1
# ScLsb4 = biological target: ScLsb4
# Procedure, shortened: as §1
# ScMyo3 = biological target: ScMyo3
# Procedure, shortened: as §1
# ScMyo5 = biological target: ScMyo5
# Procedure, shortened: as §1
# ScNbp2 = biological target: ScNbp2
# Procedure, shortened: as §1
# ScPex13 = biological target: ScPex13
# Procedure, shortened: as §1
# ScRvs167 = biological target: ScRvs167
# Procedure, shortened: as §1
# ScSho1 = biological target: ScSho1
# Procedure, shortened: as §1
# ScSla1-D1-D2 = biological target: ScSla1-D1-D2
# Procedure, shortened: as §1
# ScSla1-D3 = biological target: ScSla1-D3
# Procedure, shortened: as §1
# SpAbp1-D1 = biological target: SpAbp1-D1
# Procedure, shortened: as §1
# SpBbc1 = biological target: SpBbc1
# Procedure, shortened: as §1
# SpBzz1-D1 = biological target: SpBzz1-D1
# Procedure, shortened: as §1
# SpBzz1-D2 = biological target: SpBzz1-D2
# Procedure, shortened: as §1
# SpCyk3 = biological target: SpCyk3
# Procedure, shortened: as §1
# SpHof1 = biological target: SpHof1
# Procedure, shortened: as §1
# SpHof1-2 = biological target: SpHof1-2
# Procedure, shortened: as §1
# SpHof1-3 = biological target: SpHof1-3
# Procedure, shortened: as §1
# SpHse1 = biological target: SpHse1
# Procedure, shortened: as §1
# SpLsb1 = biological target: SpLsb1
# Procedure, shortened: as §1
# SpLsb4 = biological target: SpLsb4
# Procedure, shortened: as §1
# SpMyo1 = biological target: SpMyo1
# Procedure, shortened: as §1
# SpNbp2 = biological target: SpNbp2
# Procedure, shortened: as §1
# SpPex13 = biological target: SpPex13
# Procedure, shortened: as §1
# SpRvs167 = biological target: SpRvs167
# Procedure, shortened: as §1
# SpSla1-D1-D2 = biological target: SpSla1-D1-D2
# Procedure, shortened: as §1
# SpSla1-D3 = biological target: SpSla1-D3
# Procedure, shortened: as §1
binder,measurement,setting,value
B1,SPOT peptide array binding signal intensity,AgAbp1,156
same,SPOT peptide array binding signal intensity,AgBbc1,89.2
same,SPOT peptide array binding signal intensity,AgBem1-D1,596
same,SPOT peptide array binding signal intensity,AgBzz1-D1,231
same,SPOT peptide array binding signal intensity,AgBzz1-D2,180
same,SPOT peptide array binding signal intensity,AgCyk3,107
same,SPOT peptide array binding signal intensity,AgFus1,3790
same,SPOT peptide array binding signal intensity,AgHof1,137
same,SPOT peptide array binding signal intensity,AgHse1,3050
same,SPOT peptide array binding signal intensity,AgLsb1,17.2
same,SPOT peptide array binding signal intensity,AgLsb4,1990
same,SPOT peptide array binding signal intensity,AgMyo5,9.5
same,SPOT peptide array binding signal intensity,AgNbp2,1370
same,SPOT peptide array binding signal intensity,AgRvs167,55.5
same,SPOT peptide array binding signal intensity,AgSho1,2510
same,SPOT peptide array binding signal intensity,AgSla1-D1-D2,505
same,SPOT peptide array binding signal intensity,AgSla1-D3,31
same,SPOT peptide array binding signal intensity,CaAbp1-D1,766
same,SPOT peptide array binding signal intensity,CaAbp1-D2,1210
same,SPOT peptide array binding signal intensity,CaBbc1,179
same,SPOT peptide array binding signal intensity,CaBem1-D1,147
same,SPOT peptide array binding signal intensity,CaBzz1-D1,976
same,SPOT peptide array binding signal intensity,CaBzz1-D2,473
same,SPOT peptide array binding signal intensity,CaCyk3,118
same,SPOT peptide array binding signal intensity,CaFus1,5990
same,SPOT peptide array binding signal intensity,CaHof1,13.8
same,SPOT peptide array binding signal intensity,CaHse1,966
same,SPOT peptide array binding signal intensity,CaLsb1,25
same,SPOT peptide array binding signal intensity,CaLsb4,716
same,SPOT peptide array binding signal intensity,CaMyo5,105
same,SPOT peptide array binding signal intensity,CaNbp2,2320
same,SPOT peptide array binding signal intensity,CaRvs167,703
same,SPOT peptide array binding signal intensity,CaRvs167-3,2360
same,SPOT peptide array binding signal intensity,CaSho1,3450
same,SPOT peptide array binding signal intensity,CaSla1-D1-D2,108
same,SPOT peptide array binding signal intensity,CaSla1-D3,782
same,SPOT peptide array binding signal intensity,ScAbp1,137
same,SPOT peptide array binding signal intensity,ScBbc1,11.5
same,SPOT peptide array binding signal intensity,ScBem1-D1,60
same,SPOT peptide array binding signal intensity,ScBzz1-D1,188
same,SPOT peptide array binding signal intensity,ScBzz1-D2,649
same,SPOT peptide array binding signal intensity,ScCyk3,137
same,SPOT peptide array binding signal intensity,ScFus1,3260
same,SPOT peptide array binding signal intensity,ScHof1,7.5
same,SPOT peptide array binding signal intensity,ScHse1,3980
same,SPOT peptide array binding signal intensity,ScLsb1,12
same,SPOT peptide array binding signal intensity,ScLsb2,38
same,SPOT peptide array binding signal intensity,ScLsb3,1230
same,SPOT peptide array binding signal intensity,ScLsb4,152
same,SPOT peptide array binding signal intensity,ScMyo3,8.5
same,SPOT peptide array binding signal intensity,ScMyo5,26.5
same,SPOT peptide array binding signal intensity,ScNbp2,1400
same,SPOT peptide array binding signal intensity,ScPex13,67.8
same,SPOT peptide array binding signal intensity,ScRvs167,180
same,SPOT peptide array binding signal intensity,ScSho1,3930
same,SPOT peptide array binding signal intensity,ScSla1-D1-D2,561
same,SPOT peptide array binding signal intensity,ScSla1-D3,246
same,SPOT peptide array binding signal intensity,SpAbp1-D1,658
same,SPOT peptide array binding signal intensity,SpBbc1,97.5
same,SPOT peptide array binding signal intensity,SpBzz1-D1,1110
same,SPOT peptide array binding signal intensity,SpBzz1-D2,111
same,SPOT peptide array binding signal intensity,SpCyk3,75
same,SPOT peptide array binding signal intensity,SpHof1,620
same,SPOT peptide array binding signal intensity,SpHof1-2,179
same,SPOT peptide array binding signal intensity,SpHof1-3,2110
same,SPOT peptide array binding signal intensity,SpHse1,1790
same,SPOT peptide array binding signal intensity,SpLsb1,40.5
same,SPOT peptide array binding signal intensity,SpLsb4,913
same,SPOT peptide array binding signal intensity,SpMyo1,41
same,SPOT peptide array binding signal intensity,SpNbp2,2320
same,SPOT peptide array binding signal intensity,SpPex13,578
same,SPOT peptide array binding signal intensity,SpRvs167,161
same,SPOT peptide array binding signal intensity,SpSla1-D1-D2,17
same,SPOT peptide array binding signal intensity,SpSla1-D3,260
